From PubChem BioAssay (NCATS)
Results filed as inconclusive are left out. The source made the active and inactive calls. Calls follow the shape of the dose curve; as a rule, active = well fitted inhibition curve with a large enough effect; inconclusive = small, poorly fitted or top-dose-only effect; inactive = no such curve, though single readings can be large or run the other way.

assay: qHTS for Inhibitors of the Aldehyde Dehydrogenase Family (ALDH1A2, ALDH1A3, ALDH2, ALDH3A1) (AID 2061307); conditions: ALDH inhibition qHTS; series mostly up to 50.3 µM; also: nearly all actives have a fitted effect of over 50% in size; as to Potency: test system not described further here
Potency is read from the fitted curve at half-maximal effect.

Row | Compound | Potency
1 | NC(=O)C1CCN(c2nc(-c3cc4ccccc4o3)cs2)CC1 | 2.83 µM (active)
2 | Cc1ccc(OCCn2c3c(c4ccccc42)CN(C(=O)C2CCCCC2)CC3)cc1 | 1.59 µM (active)
3 | COc1ccc(C2Oc3ccccc3C(=O)N2Cc2ccccc2)cc1COc1ccc(NC(C)=O)cc1 (stereo not given) | 0.283 µM (active)
4 | Cc1ccc(CN(C)c2ncnc3ccc(-c4ccc(C#N)n4C)cc23)o1 | 3.16 µM (active)
5 | N#Cc1cnc(NS(=O)(=O)c2ccc(NC(=O)Cc3ccc(Cl)c(Cl)c3)cc2)s1 | 25.2 µM (active)
6 | NC(=O)C1CCN(c2nccc(-c3ccc4c(c3)OCCCO4)n2)CC1 | inactive
7 | CCCCN1C(=O)c2ccccc2NC1c1ccc(OC)c(COc2ccc(NC(C)=O)cc2)c1 (stereo not given) | 7.12 µM (active)
8 | N#Cc1cccnc1SC1=NS(=O)(=O)c2ccccc21 | 0.891 µM (active)
9 | Cc1ccc2nc3sc(C(=O)N4CCCCC4)cc3cc2c1 | 11.3 µM (active)
10 | COc1ccc(C2Nc3ccccc3C(=O)N2Cc2ccc(-c3ccccc3)cc2)cc1COc1ccc(NC(C)=O)cc1 (stereo not given) | 1.79 µM (active)
11 | CCOc1ccc(CCNC(=O)c2cc3c(s2)CCC3)cc1OCC | inactive
12 | CN1C(=O)Cc2cc([S+](=O)([O-])N3CCN([S+](=O)([O-])c4c(F)cccc4F)CC3)ccc21 | inactive
13 | Cc1ccc(-c2cnn(CC(=O)NCCc3ccccc3)c(=O)c2)cc1 | 12.7 µM (active)
14 | Cc1ccc(NC(=O)CN2C(=O)N/C(=C\c3cccn3-c3ccc(C(=O)O)cc3)C2=O)cc1 | inactive
15 | N#Cc1c(-c2ccc(Br)cc2)no[n+]1[O-] | 7.98 µM (active)
